Experimental data published in PubChem BioAssay (NCI).
Compounds without any hit were thinned out: in the full panel of roughly 79,000, 15% have a hit. The source made the active and inactive calls. No stated cut-off is given here; in the data, active means growth inhibition above about 70%; inactive means the rest.

How the values were obtained:
[1] = NCI Yeast Anticancer Drug Screen. Data for the wt1 strain (AID 149);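 further: 0% = growth of vehicle-treated wt1 cultures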; details: S. cerevisiae wt1 strain (SPY 50644) growth inhibition, hits give high values
Method in brief: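 Compounds are added to wt1 yeast cultures. Growth is then measured. Inhibition is expressed relative to vehicle-treated controls.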

[2] = NCI Yeast Anticancer Drug Screen. Data for the mgt1 strain (AID 153); details: S. cerevisiae mgt1 mutant growth inhibition, hits give high values
Method in brief: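 mgt1 strain exposed; growth vs vehicle control recorded as inhibition.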

[3] = NCI Yeast Anticancer Drug Screen. Data for the rad50 strain (AID 155);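 further: 0% = growth of vehicle-only cultures of the same strain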; details: S. cerevisiae rad50 strain growth inhibition, hits give high values
Method in brief: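 Inhibition values express reduced yeast growth in compound-treated cultures relative to vehicle-treated controls.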

[4] = NCI Yeast Anticancer Drug Screen. Data for the mec2-1 strain (AID 157); details: S. cerevisiae mec2-1 strain, hits give high values
Method in brief: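 Vehicle-treated cultures served as reference for growth inhibition of compound-exposed mec2-1 yeast.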

[5] = NCI Yeast Anticancer Drug Screen. Data for the rad14 strain (AID 159);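 further: 0% = growth of vehicle-treated control cultures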; details: S. cerevisiae rad14 strain growth inhibition, hits give high values
Method in brief: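 A mutant yeast strain defective in DNA damage repair is treated with compound; inhibition of its growth is scored against untreated, vehicle-exposed cultures.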

[6] = NCI Yeast Anticancer Drug Screen. Data for the sgs1 mgt1 strain (AID 161);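 further: 0% = growth of cultures given vehicle only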; details: S. cerevisiae sgs1 mgt1 strain, hits give high values
Method in brief: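 Inhibition of yeast growth, normalised to vehicle-treated controls, is reported for a strain bearing genetic alterations in DNA damage repair.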

[7] = NCI Yeast Anticancer Drug Screen. Data for the CLN2oe strain (AID 163);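 further: 0% = growth of vehicle-only control cultures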; details: S. cerevisiae CLN2oe strain, hits give high values
Method in brief: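 Inhibition relative to vehicle-treated yeast is reported. Cells: strain with genetic alteration in cell-cycle control, grown with compound.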

[8] = NCI Yeast Anticancer Drug Screen. Data for the cln2 rad14 strain (AID 165);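 further: 0% = growth equal to vehicle treated cultures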; details: S. cerevisiae cln2 rad14 strain, hits give high values
Method in brief: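 Each compound was tested on cln2 rad14 yeast. Inhibition of growth was calculated against vehicle-exposed controls.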

[9] = NCI Yeast Anticancer Drug Screen. Data for the bub3 strain (AID 167); details: S. cerevisiae bub3 mutant strain, hits give high values
Method in brief: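 Steps: expose the mutant yeast strain to compound; grow alongside vehicle-treated cultures; measure growth; express inhibition against the vehicle cultures.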

[10] = NCI Yeast Anticancer Drug Screen. Data for the wt2 strain (AID 169);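 further: 0% = growth of vehicle-treated yeast cultures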; details: S. cerevisiae wt2 strain growth inhibition, hits give high values
Method in brief: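 Inhibition of yeast growth was determined after compound treatment, normalised to controls receiving only vehicle.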

[11] = NCI Yeast Anticancer Drug Screen. Data for the mlh1 strain (AID 171);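 further: 0% = growth of vehicle-treated control cultures of the same strain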; details: S. cerevisiae mlh1 strain growth inhibition, hits give high values
Method in brief: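 Vehicle-normalised growth inhibition of a repair- or checkpoint-altered yeast strain following compound treatment.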

[12] = NCI Yeast Anticancer Drug Screen. Data for the sgs1 strain (AID 173);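 further: 0% = growth of vehicle-only control cultures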; details: S. cerevisiae sgs1 mutant, hits give high values
Method in brief: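 Screen format: yeast with repair or checkpoint alterations, compound exposure, growth read relative to vehicle.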

[13] = NCI Yeast Anticancer Drug Screen. Data for the mlh1 rad18 strain (AID 175); details: S. cerevisiae mlh1 rad18 strain growth inhibition, hits give high values
Method in brief: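 Vehicle-treated cultures served as the reference for growth inhibition in a yeast strain carrying DNA damage repair alterations exposed to each compound.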

[14] = NCI Yeast Anticancer Drug Screen. Data for the rad18 strain (AID 177); details: S. cerevisiae rad18 mutant growth inhibition, hits give high values
Method in brief: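 Test articles were incubated with altered yeast defective in DNA damage repair. Results are given as inhibition of growth versus vehicle.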

[15] = at 5.0 µM (retest, dose inferred, filed as 0.5)
[16] = at 50.0 µM (retest, dose inferred, filed as 5.0)

Measured: growth inhibition

O=C(/C=N/O)Nc1cc(Cl)c(Cl)cc1Cl
inactive: [1]; at 1.2 µM -37% | [1]; at 3.7 µM -35% | [1]; at 11.0 µM -36% | [1]; at 33.0 µM -12% | [1]; at 100.0 µM 3% | [2]; at 1.2 µM -8% | [2]; at 3.7 µM -9% | [2]; at 11.0 µM 34% | [2]; at 33.0 µM 60% | [3]; at 1.2 µM -35% | [3]; at 3.7 µM -21% | [3]; [15] 45% | [3]; at 11.0 µM -33% | [3]; at 33.0 µM 10% | [3]; at 100.0 µM 63% | [4]; at 1.2 µM -34% | [4]; at 3.7 µM -22% | [4]; [15] 55% | [4]; at 11.0 µM -26% | [4]; at 33.0 µM -3% | [4]; at 50.0 µM 65% | [4]; at 100.0 µM 43% | [5]; at 1.2 µM -39% | [5]; at 3.7 µM -31% | [5]; at 11.0 µM -32% | [5]; at 33.0 µM 23% | [6]; [15] -12% | [7]; at 1.2 µM 6% | [7]; at 3.7 µM 18% | [7]; at 11.0 µM 1% | [7]; at 33.0 µM 18% | [7]; at 100.0 µM 63% | [8]; [15] 67% | [9]; at 1.2 µM -32% | [9]; at 3.7 µM -27% | [9]; [15] 17% | [9]; at 11.0 µM -21% | [9]; at 33.0 µM 8% | [9]; at 100.0 µM 57% | [10]; at 1.2 µM -56% | [10]; at 3.7 µM -58% | [10]; at 11.0 µM -38% | [10]; at 33.0 µM -1% | [10]; at 100.0 µM 37% | [11]; at 1.2 µM -34% | [11]; at 3.7 µM -26% | [11]; at 11.0 µM -9% | [11]; at 33.0 µM 37% | [12]; at 1.2 µM -55% | [12]; at 3.7 µM -31% | [12]; at 11.0 µM -36% | [12]; at 33.0 µM 28% | [12]; at 100.0 µM 67% | [13]; [15] 36% | [13]; at 50.0 µM 47.2% | [14]; at 1.2 µM -28% | [14]; at 3.7 µM -18% | [14]; at 11.0 µM -12% | [14]; at 33.0 µM 36%
active: [2]; at 100.0 µM 92% | [3]; [16] 98% | [3]; at 50.0 µM 79.2% | [4]; [16] 98% | [5]; at 100.0 µM 75% | [6]; [16] 84% | [8]; [16] 77% | [9]; [16] 89% | [11]; at 100.0 µM 79% | [13]; [16] 99% | [14]; at 100.0 µM 78%
